Measured values as given in PubChem BioAssay (Tox21).
Inconclusive results are not listed. Calls of active or inactive are those of the source. Unless noted, calls follow the shape of the dose curve; as a rule, active = well fitted curve in the direction sought with a large enough effect in the repeat runs; inconclusive = weak or mixed curves; inactive = no such curve, though single readings can be large; an effect the other way counts as inactive or inconclusive.

Experiments:
[1] = A CellTox Green Cytotoxicity Assay to monitor cytotoxicity in HepG2 cells - 0 hour (AID 1224882); also: nearly all actives have a fitted effect of over 35% in size
Outline: (§1)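 Fluorescent DNA-binding dye, 600 HepG2 cells/well, 5 h preincubation then compound in DMSO; same plates read at 0–40 h, 37 C.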

[2] = A CellTox Green Cytotoxicity Assay to monitor cytotoxicity in HepG2 cells - 32 hour (AID 1224883); also: nearly all actives have a fitted effect of over 50% in size; also: potency is read from the fitted curve at half-maximal effect
Outline: as §1

[3] = A CellTox Green Cytotoxicity Assay to monitor cytotoxicity in HEK293 cells - 8 hour (AID 1224884); also: nearly all actives have a fitted effect of over 35% in size; also: potency is read from the fitted curve at half-maximal effect
Outline: (§2)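 Homogeneous no-lysis format: HEK293 cell suspension mixed with CellTox Green reagent, seeded, incubated 5 h at 37 C/5% CO2, then dosed by pintool with compound in DMSO.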

[4] = qHTS RealTime-Glo MT Cell Viability Assay in HepG2 cells - 16 hour (AID 1224885); also: nearly all actives have a fitted effect of over 50% in size; also: potency is read from the fitted curve at half-maximal effect
Outline: (§3)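 Cells + NanoLuc/prosubstrate dispensed (600 cells/well) → 5 h at 37 C/5% CO2 → compounds in DMSO transferred → 40 h incubation at 37 C, luminescence read at 0, 8, 16, 24, 32, 40 h.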

[5] = qHTS RealTime-Glo MT Cell Viability Assay in HEK293 cells - 8 hour (AID 1224887); also: potency is read from the fitted curve at half-maximal effect; nearly all actives have a fitted effect of over 50% in size
Outline: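 Measured as luminescence from the same continuously cultured HEK293 wells at successive time points (0, 8, 16, 24, 32, 40 h) after compound addition. Reagent present from seeding; dosing at 5 h; incubation 37 C.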

[6] = A CellTox Green Cytotoxicity Assay to monitor cytotoxicity in HEK293 cells - 16 hour (AID 1224888); also: nearly all actives have a fitted effect of over 35% in size; also: potency is read from the fitted curve at half-maximal effect
Outline: as §2

[7] = qHTS RealTime-Glo MT Cell Viability Assay in HepG2 cells - 0 hour (AID 1224889); also: nearly all actives have a fitted effect of over 50% in size
Outline: as §3

[8] = A CellTox Green Cytotoxicity Assay to monitor cytotoxicity in HepG2 cells - 8 hour (AID 1224890); also: nearly all actives have a fitted effect of over 45% in size; also: potency is read from the fitted curve at half-maximal effect
Outline: as §1

[9] = qHTS assay to identify small molecule antagonists of the estrogen receptor alpha (ER-alpha) signaling pathway using the BG1 cell line in the presence of 0.1 nM 17-beta-estradiol - cell viability counter screen (AID 1259241); also: nearly all actives have a fitted effect of over 40% in size; also: potency is read from the fitted curve at half-maximal effect
Outline: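 VM7Luc4E2, 4,000 cells/well, phenol red-free medium + 10% charcoal-stripped FBS; 24 hr plating; cpd + 0.1 nM E2 final, 22 hr 37C/5% CO2; CellTiter-Fluor 30 min, fluorescence.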

[10] = qHTS assay to identify small molecule antagonists of the androgen receptor (AR) signaling pathway using the MDA cell line in the presence of 0.5 nM R1881 - cell viability counter screen (AID 1259242); also: nearly all actives have a fitted effect of over 45% in size; also: potency is read from the fitted curve at half-maximal effect
Outline: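 Human breast carcinoma MDA-kb2 cells, cultured without CO2, receive compounds alongside 0.5 nM (final) R1881 agonist. After 16 hr at 37C, viability is taken as live-cell protease signal.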

[11] = target: Estrogen receptor (Homo sapiens) (UniProt P03372); experiment: qHTS assay to identify small molecule antagonists of the estrogen receptor alpha (ER-alpha) signaling pathway using the BG1 cell line in the presence of 0.1 nM 17-beta-estradiol (AID 1259244); also: nearly all actives have a fitted effect of over 50% in size; also: potency is read from the fitted curve at half-maximal effect
Outline: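 Seeding of stripped-serum-adapted VM7Luc4E2 cells, 24 h attachment, compound transfer, then 0.1 nM final 17beta-estradiol; after 22 h incubation, ONE-Glo reagent and luminescence reading.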

[12] = qHTS assay to identify small molecule phospholipidosis (PLD) inducers (AID 1259344; active = well fitted curve in the direction sought with a large enough effect; an effect the other way counts as inactive or inconclusive)
Outline: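 After 4 h attachment on collagen I, HepG2 cells were dosed with compound alongside LipidTOX Red, kept 24 h at 37 C, fixed, and imaged for lamellar phospholipid pits.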

[13] = qHTS assay to identify small molecule HDAC inhibitors (AID 1259364); also: potency is read from the fitted curve at half-maximal effect;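 also: wild-type HCT-116 cells with endogenous class I/II HDAC activity; nearly all actives have a fitted effect of over 45% in size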
Outline: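 After a 2 hr compound incubation (37C, 5% CO2), HCT-116 cells seeded at 1,500/well the day before received HDAC-Glo reagent; signal read as luminescence after 30 min at room temperature.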

[14] = qHTS assay to identify small molecule agonists of the sonic hedgehog signaling (Shh) pathway - cell viability counter screen (AID 1259366); also: nearly all actives have a fitted effect of over 50% in size; also: potency is read from the fitted curve at half-maximal effect
Outline: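 Cytotoxicity counter screen run in the same wells as the Shh reporter assay. NIH/3T3 cells carrying a Gli1 response element–driven luciferase were treated with DMSO-dissolved compounds for 24hr, and live-cell protease activity was measured with CellTiter-Fluor.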

[15] = qHTS assay to identify small molecule antagonists of the sonic hedgehog signaling (Shh) pathway - cell viability counter screen (AID 1259367); also: nearly all actives have a fitted effect of over 55% in size; also: potency is read from the fitted curve at half-maximal effect
Outline: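 Conditioned medium drove Shh signaling in 3T3 Gli1-Luc cells exposed to compounds at 37C and 5% CO2. Viability was determined from CellTiter-Fluor fluorescence, with reagent incubated 1 hr after 23 hr of treatment.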

[16] = qHTS assay to identify small molecule agonists of the sonic hedgehog signaling (Shh) pathway (AID 1259368; calls by dose curve;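 also: NIH/3T3-derived 3T3Gli1-Luc cells carrying a stable Gli1-driven firefly luciferase reporter; series mostly up to about 92 µM; nearly all actives have a fitted effect of over 15% in size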)
Outline: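 Stable NIH/3T3 Gli1-Luc reporter clone; 24 hr cpd exposure after a 4 hr settling period; luminescence endpoint.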

[17] = qHTS assay to identify small molecule antagonists of the sonic hedgehog signaling (Shh) pathway (AID 1259369; calls by dose curve; also: nearly all actives have a fitted effect of over 45% in size; also: potency is read from the fitted curve at half-maximal effect)
Outline: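 Gli1 transcriptional reporter (firefly Luc) in NIH/3T3 background, conditioned-medium activated. 24hr exposure, luminescence endpoint.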

[18] = qHTS assay to identify small molecule HDAC inhibitors - cell viability counter screen (AID 1259365)
Outline: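 Luminescence from CellTiter-Glo, developed 30min at room temperature, reports viability of wild-type HCT-116 cells treated 2hr with compounds at 37 C and 5% CO2 after overnight plating.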

Measured: Potency

Sequence of Estrogen receptor (Homo sapiens) (P03372 whole entry, looked up): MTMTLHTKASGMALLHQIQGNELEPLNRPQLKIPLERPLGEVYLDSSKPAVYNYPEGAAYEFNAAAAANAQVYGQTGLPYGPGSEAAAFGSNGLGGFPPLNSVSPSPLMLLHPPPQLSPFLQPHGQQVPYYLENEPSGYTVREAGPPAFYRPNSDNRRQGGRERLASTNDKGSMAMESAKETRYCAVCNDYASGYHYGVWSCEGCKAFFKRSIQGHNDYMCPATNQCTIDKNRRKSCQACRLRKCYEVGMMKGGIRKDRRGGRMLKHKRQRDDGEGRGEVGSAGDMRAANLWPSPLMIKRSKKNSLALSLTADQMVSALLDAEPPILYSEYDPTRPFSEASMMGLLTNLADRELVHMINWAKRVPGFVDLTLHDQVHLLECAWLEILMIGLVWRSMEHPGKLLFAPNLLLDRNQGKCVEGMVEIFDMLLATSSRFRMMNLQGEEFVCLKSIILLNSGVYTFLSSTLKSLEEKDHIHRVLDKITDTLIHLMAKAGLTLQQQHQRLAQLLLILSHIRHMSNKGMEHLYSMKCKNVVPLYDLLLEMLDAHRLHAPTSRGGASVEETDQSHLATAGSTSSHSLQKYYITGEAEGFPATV

OC1(c2ccc(Cl)c(C(F)(F)F)c2)CCN(CCCC(c2ccc(F)cc2)c2ccc(F)cc2)CC1
active: [2] 8.49 µM | [3] 21.3 µM | [4] 10.7 µM | [5] 19 µM | [6] 23.9 µM | [8] 19 µM | [9] 33.5 µM | [10] 13.3 µM | [11] 26.6 µM | [14] 13.3 µM | [15] 18.8 µM | [17] 13.3 µM
inactive: [1] | [7] | [12] | [13] | [16]

CC1=C(/C=C/C(C)=C/C=C/C(C)=C/C=O)C(C)(C)CCC1
inactive: [1] | [7] | [13] | [16]
active: [2] 48.7 µM | [3] 48.7 µM | [4] 48.7 µM | [6] 43.4 µM | [10] 60.8 µM | [14] 30.5 µM | [15] 60.8 µM | [17] 15.3 µM

O=C(N/N=C/c1ccccc1O)c1ccncc1
active: [11] 9.44 µM | [13] 23.7 µM | [17] 0.473 µM
not listed: [5]
inactive: all other assays above

NNc1nc(-c2ccccc2)cs1
not listed: [5] | [12] | [13]
inactive: all other assays above
